Measured values from PubChem BioAssay AID1159580 (chemical genetic matrix, 2015).
Values joined by “and” are separate entries in the source; they are usually repeats but may differ in a detail not shown here. Equal values may be shown once. Screen size: about 5,500 compounds; about 2,000 (36%) were called active. Roughly 18% stayed inconclusive and do not appear here. Cut-off read from the data, not from the text of the source: active = normalized growth mostly below about 0.91 (no sharp cut-off); inconclusive = no clear call, values can overlap the other calls; inactive = mostly above about 0.92. The list shows a part of the results.

Assay: chemical genetic growth profiling, strain panel (AID 1159580);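 note: tested at 20 µM; growth read once vehicle control cultures reached saturation at 30 °C; 1 = growth at the plate median or of vehicle wells; lower values mean less growth of the strain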
Details: S. cerevisiae deletion strains, growth OD

Measured: normalized growth

Cc1cc(O)c2c(c1O)C(=O)c1c(O)cc(C)c(O)c1C2=O
inactive: locus YAL013W, strain DEP1, active compounds read low 0.982 | locus YAL021C, strain ccr4, active compounds read low 0.948 | locus YAL026C, strain drs2, active compounds read low 0.969 | locus YAL030W, strain snc1, active compounds read low 0.951 | locus YBL061C, strain skt5, active compounds read low 0.968 | locus YBR009C, strain hhf1, active compounds read low 0.97 | locus YBR021W, strain FUR4, active compounds read low 1.12 | locus YBR023C, strain chs3, active compounds read low 0.983 | locus YBR171W, strain sec66, active compounds read low 0.948 | locus YBR229C, strain ROT2, active compounds read low 0.969 | locus YBR231C, strain swc5, active compounds read low 0.974 | locus YBR279W, strain paf1, active compounds read low 0.989 | locus YCL011C, strain gbp2, active compounds read low 0.939 | locus YCL016C, strain dcc1, active compounds read low 0.978 | locus YCL029C, strain bik1, active compounds read low 0.988 | locus YCL061C, strain MRC1, active compounds read low 0.978 | locus YCL069W, strain vba3, active compounds read low 0.966 | locus YCR088W, strain abp1, active compounds read low 0.98 | locus YDL005C, strain med2, active compounds read low 0.971 | locus YDL035C, strain GPR1, active compounds read low 0.975 | locus YDL040C, strain nat1, active compounds read low 0.991 | locus YDL074C, strain BRE1, active compounds read low 1 | locus YDL101C, strain DUN1, active compounds read low 0.947 | locus YDL134C, strain PPH21, active compounds read low 0.967 | locus YDL185W, strain tfp1, active compounds read low 0.979 | locus YDL192W, strain arf1, active compounds read low 0.987 | locus YDR001C, strain nth1, active compounds read low 0.952 | locus YDR069C, strain doa4, active compounds read low 0.942 | locus YDR101C, strain arx1, active compounds read low 0.993 | locus YDR137W, strain rgp1, active compounds read low 0.877 | locus YDR150W, strain NUM1, active compounds read low 0.989 | locus YDR159W, strain sac3, active compounds read low 0.973 | locus YDR162C, strain NBP2, active compounds read low 0.921 | locus YDR195W, strain ref2 1.04 | locus YDR297W, strain sur2, active compounds read low 0.973 | locus YDR318W, strain mcm21, active compounds read low 0.985 | locus YDR334W, strain swr1, active compounds read low 0.921 | locus YDR335W, strain msn5, active compounds read low 0.961 | locus YDR388W, active compounds read low 0.986 | locus YDR392W, strain spt3, active compounds read low 0.858 | locus YDR502C, strain sam2, active compounds read low 1 | locus YEL003W, strain gim4, active compounds read low 0.956 | locus YEL037C, strain rad23, active compounds read low 0.972 | locus YEL061C, strain CIN8 (second series), active compounds read low 0.97 | locus YEL061C, strain CIN8, active compounds read low 0.97 | locus YER015W, strain faa2, active compounds read low 0.95 | locus YER016W, strain bim1, active compounds read low 0.979 | locus YER110C, active compounds read low 0.992 | locus YER111C, strain swi4, active compounds read low 0.963 | locus YER155C, strain BEM2 (second series), active compounds read low 0.946 | locus YER155C, strain BEM2, active compounds read low 0.996 | locus YER167W, strain BCK2, active compounds read low 1.01 | locus YFR010W, strain ubp6, active compounds read low 0.942 | locus YGL078C, strain dbp3, active compounds read low 0.993 | locus YGL086W, strain mad1, active compounds read low 0.981 | locus YGL167C, strain pmr1, active compounds read low 0.977 | locus YGL173C, strain kem1, active compounds read low 0.946 | locus YGL227W, strain vid30, active compounds read low 0.983 | locus YGL240W, strain doc1, active compounds read low 0.962 | locus YGL248W, strain PDE1, active compounds read low 0.945 | locus YGL253W, strain hxk2, active compounds read low 0.985 | locus YGR078C, strain PAC10, active compounds read low 0.983 | locus YGR135W, strain pre9, active compounds read low 0.988 | locus YGR229C, strain SMI1, active compounds read low 0.992 | locus YGR252W, strain gcn5, active compounds read low 1.16 | locus YHR013C, strain ard1, active compounds read low 0.957 | locus YHR027C, strain rpn1, active compounds read low 0.951 | locus YHR030C, strain SLT2, active compounds read low 0.964 and 0.996 | locus YHR079C, strain IRE1 (second series), active compounds read low 0.985 | locus YHR079C, strain IRE1, active compounds read low 1 | locus YHR094C, strain hxt1, active compounds read low 0.995 | locus YHR129C, strain ARP1, active compounds read low 0.963 | locus YHR142W, strain chs7, active compounds read low 0.964 | locus YHR200W, strain rpn10, active compounds read low 0.994 | locus YIL066C, strain RNR3, active compounds read low 0.939 | locus YIL073C, strain SPO22, active compounds read low 1.3 | locus YIL125W, strain kgd1, active compounds read low 1 | locus YIR030C, strain dcg1, active compounds read low 0.997 | locus YJL092W, strain hpr5, active compounds read low 0.965 | locus YJL095W, strain BCK1 (second series), active compounds read low 0.974 | locus YJL095W, strain BCK1, active compounds read low 0.893 and 0.997 | locus YJL115W, strain asf1, active compounds read low 0.938 | locus YJL129C, strain trk1, active compounds read low 0.891 | locus YJL134W, strain LCB3, active compounds read low 0.977 | locus YJL154C, strain vps35, active compounds read low 0.971 | locus YJL164C, strain tpk1, active compounds read low 0.971 | locus YJL166W, strain qcr8, active compounds read low 0.978 | locus YJL168C, strain set2, active compounds read low 0.969 | locus YJL187C, strain SWE1 (second series), active compounds read low 0.903 | locus YJL187C, strain SWE1, active compounds read low 0.968 | locus YJR043C, strain POL32, active compounds read low 1.02 | locus YJR066W, strain TOR1, active compounds read low 0.926
